Source: PubChem BioAssay (NCI)
Compounds without any hit were thinned out: in the full panel of roughly 79,000, 15% have a hit. Active and inactive are the calls of the source. Cut-off read from the data, not from the text of the source: active = growth inhibition above about 70%; inactive = the rest.

Key:
[1] = NCI Yeast Anticancer Drug Screen. Data for the wt2 strain (AID 169);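 note: 0% = growth of vehicle-treated yeast cultures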; conditions: S. cerevisiae wt2 strain growth inhibition, active compounds read high
Procedure, shortened: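 Read-out: growth inhibition versus vehicle-treated control cultures after compound exposure of the yeast strain.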

[2] = NCI Yeast Anticancer Drug Screen. Data for the mlh1 strain (AID 171);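 note: 0% = growth of vehicle-treated control cultures of the same strain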; conditions: S. cerevisiae mlh1 strain growth inhibition, active compounds read high
Procedure, shortened: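 Read-out: growth inhibition versus vehicle controls. Strain: engineered yeast with a defined DNA repair or cell cycle defect, compound-treated.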

[3] = NCI Yeast Anticancer Drug Screen. Data for the sgs1 strain (AID 173);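 note: 0% = growth of vehicle-only control cultures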; conditions: S. cerevisiae sgs1 mutant, active compounds read high
Procedure, shortened: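 Read-out: yeast growth inhibition relative to vehicle controls, following compound exposure of a strain with a defined DNA repair/cell cycle alteration.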

[4] = NCI Yeast Anticancer Drug Screen. Data for the mlh1 rad18 strain (AID 175); conditions: S. cerevisiae mlh1 rad18 strain growth inhibition, active compounds read high
Procedure, shortened: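 Yeast w/ defined DNA-repair lesions; compound exposure; growth vs vehicle controls → % inhibition.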

[5] = NCI Yeast Anticancer Drug Screen. Data for the rad18 strain (AID 177); conditions: S. cerevisiae rad18 mutant growth inhibition, active compounds read high
Procedure, shortened: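 Readout: growth inhibition vs vehicle controls. Cells: genetically altered yeast strain, DNA repair defect.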

[6] = NCI Yeast Anticancer Drug Screen. Data for the rad52 strain (AID 147);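 note: 0% = growth of vehicle-treated control cultures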; conditions: S. cerevisiae rad52 mutant growth inhibition, active compounds read high
Procedure, shortened: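 Read-out: growth inhibition versus vehicle-treated controls. Cells were a DNA repair-deficient yeast strain treated with compounds.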

[7] = NCI Yeast Anticancer Drug Screen. Data for the wt1 strain (AID 149);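 note: 0% = growth of vehicle-treated wt1 cultures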; conditions: S. cerevisiae wt1 strain (SPY 50644) growth inhibition, active compounds read high
Procedure, shortened: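 Vehicle-normalised growth inhibition; strain wt1; compound exposure.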

[8] = NCI Yeast Anticancer Drug Screen. Data for the rad50EPP+ strain (AID 151);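 note: 0% = growth of vehicle-treated control cultures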; conditions: S. cerevisiae rad50 mutant strain, active compounds read high
Procedure, shortened: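 Growth inhibition read against vehicle controls in rad50EPP+ yeast, a strain altered in DNA damage repair, after compound exposure.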

[9] = NCI Yeast Anticancer Drug Screen. Data for the mgt1 strain (AID 153); conditions: S. cerevisiae mgt1 mutant growth inhibition, active compounds read high
Procedure, shortened: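 mgt1 yeast grown with test compound; read-out is growth inhibition versus vehicle-treated cultures.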

[10] = NCI Yeast Anticancer Drug Screen. Data for the rad50 strain (AID 155);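 note: 0% = growth of vehicle-only cultures of the same strain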; conditions: S. cerevisiae rad50 strain growth inhibition, active compounds read high
Procedure, shortened: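 A DNA repair-deficient yeast mutant serves as the test organism; compound-induced growth inhibition is calculated against vehicle-treated cells.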

[11] = NCI Yeast Anticancer Drug Screen. Data for the mec2-1 strain (AID 157); conditions: S. cerevisiae mec2-1 strain, active compounds read high
Procedure, shortened: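 Yeast mec2-1 mutant treated with compound. Readout: growth inhibition vs vehicle controls.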

[12] = NCI Yeast Anticancer Drug Screen. Data for the rad14 strain (AID 159);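 note: 0% = growth of vehicle-treated control cultures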; conditions: S. cerevisiae rad14 strain growth inhibition, active compounds read high
Procedure, shortened: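 Vehicle-treated cultures served as the baseline for growth inhibition of a DNA repair-mutant yeast strain exposed to each compound.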

[13] = NCI Yeast Anticancer Drug Screen. Data for the sgs1 mgt1 strain (AID 161);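 note: 0% = growth of cultures given vehicle only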; conditions: S. cerevisiae sgs1 mgt1 strain, active compounds read high
Procedure, shortened: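 Inhibition of yeast growth, normalised to vehicle-treated controls, is reported for a strain bearing genetic alterations in DNA damage repair.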

[14] = NCI Yeast Anticancer Drug Screen. Data for the CLN2oe strain (AID 163);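 note: 0% = growth of vehicle-only control cultures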; conditions: S. cerevisiae CLN2oe strain, active compounds read high
Procedure, shortened: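 Read-out: yeast growth inhibition, expressed relative to vehicle-only controls. The strain bears an engineered cell-cycle alteration.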

[15] = NCI Yeast Anticancer Drug Screen. Data for the cln2 rad14 strain (AID 165);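 note: 0% = growth equal to vehicle treated cultures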; conditions: S. cerevisiae cln2 rad14 strain, active compounds read high
Procedure, shortened: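 cln2 rad14 yeast strain; compound exposure; growth inhibition read vs vehicle controls.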

[16] = NCI Yeast Anticancer Drug Screen. Data for the bub3 strain (AID 167); conditions: S. cerevisiae bub3 mutant strain, active compounds read high
Procedure, shortened: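 Inhibition values come from growth of compound-treated mutant yeast normalised to vehicle-treated controls.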

[17] = at 5.0 µM (retest, dose inferred, filed as 0.5)
[18] = at 50.0 µM (retest, dose inferred, filed as 5.0)

Measured: growth inhibition

S=C(S)NCC1CCC(CNC(=S)S)CC1 (stereo not given)
inactive: [1]; at 33.0 µM 28% | [2]; at 1.2 µM -4% | [2]; at 3.7 µM 15% | [2]; at 11.0 µM 5% | [2]; at 33.0 µM 32% | [3]; at 1.2 µM -3% | [3]; at 3.7 µM 14% | [3]; at 11.0 µM 16% | [3]; at 33.0 µM 48% | [4]; [17] 44% | [4]; at 50.0 µM 43.5% | [5]; at 1.2 µM 2% | [5]; at 3.7 µM 6% | [5]; at 11.0 µM 16% | [5]; at 33.0 µM 18%
active: [1]; at 100.0 µM 83% | [2]; at 100.0 µM 71% | [3]; at 100.0 µM 87% | [4]; [18] 99% | [5]; at 100.0 µM 78%

S=c1[nH]nc(-c2ccc(Cl)cc2)s1
active: [6]; at 33.0 µM 93% | [6]; at 100.0 µM 97% | [7]; at 33.0 µM 78% | [7]; at 100.0 µM 96% | [8]; at 100.0 µM 81% | [9]; at 33.0 µM 83% | [9]; at 100.0 µM 97% | [10]; [17] 73% | [10]; at 33.0 µM 90% | [10]; [18] 99% | [10]; at 50.0 µM 87.2% | [10]; at 100.0 µM 95% | [11]; [17] 72% | [11]; at 33.0 µM 71% | [11]; [18] 99% | [11]; at 50.0 µM 87.8% | [11]; at 100.0 µM 96% | [12]; at 33.0 µM 92% | [12]; at 100.0 µM 97% | [13]; [18] 97% | [14]; at 100.0 µM 95% | [15]; [18] 97% | [16]; at 33.0 µM 81% | [16]; [18] 96% | [16]; at 100.0 µM 96% | [1]; at 100.0 µM 96% | [2]; at 100.0 µM 96% | [3]; at 100.0 µM 94% | [4]; [17] 80% | [4]; [18] 99% | [4]; at 50.0 µM 86% | [5]; at 33.0 µM 92% | [5]; at 100.0 µM 96%
inactive: [6]; at 1.2 µM 16% | [6]; at 3.7 µM 7% | [6]; at 11.0 µM 23% | [7]; at 1.2 µM -18% | [7]; at 3.7 µM -21% | [7]; at 11.0 µM -25% | [8]; at 1.2 µM -1% | [8]; at 3.7 µM -1% | [8]; at 11.0 µM -9% | [8]; at 33.0 µM 31% | [9]; at 1.2 µM 8% | [9]; at 3.7 µM 11% | [9]; at 11.0 µM 12% | [10]; at 1.2 µM -6% | [10]; at 3.7 µM -7% | [10]; at 11.0 µM 21% | [11]; at 1.2 µM 1% | [11]; at 3.7 µM 12% | [11]; at 11.0 µM -15% | [12]; at 1.2 µM -24% | [12]; at 3.7 µM -18% | [12]; at 11.0 µM -16% | [13]; [17] -8% | [14]; at 1.2 µM 6% | [14]; at 3.7 µM 12% | [14]; at 11.0 µM -10% | [14]; at 33.0 µM 55% | [15]; [17] 52% | [16]; at 1.2 µM 23% | [16]; at 3.7 µM 24% | [16]; [17] 27% | [16]; at 11.0 µM 16% | [1]; at 1.2 µM -28% | [1]; at 3.7 µM -21% | [1]; at 11.0 µM -28% | [1]; at 33.0 µM 69% | [2]; at 1.2 µM -16% | [2]; at 3.7 µM -17% | [2]; at 11.0 µM -8% | [2]; at 33.0 µM 67% | [3]; at 1.2 µM -13% | [3]; at 3.7 µM -13% | [3]; at 11.0 µM -16% | [3]; at 33.0 µM 64% | [5]; at 1.2 µM -15% | [5]; at 3.7 µM -6% | [5]; at 11.0 µM 21%
